PubChem BioAssay (Tox21)
Results filed as inconclusive are left out. The source made the active and inactive calls. Unless noted, calls follow the shape of the full dose curve.

Key:
[1] = target: Peroxisome proliferator-activated receptor delta (Homo sapiens) (UniProt Q03181); test: qHTS assay to identify small molecule agonists of the peroxisome proliferator-activated receptor delta (PPARd) signaling pathway (AID 743212)
Outline: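 Quantitative high-throughput agonist screen in a HEK293H beta-lactamase reporter line under UAS control. Compounds in DMSO, at 37 C. Fluorescence read after 2 h with FRET substrate at room temperature.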

[2] = qHTS assay to identify small molecule antagonists of the peroxisome proliferator-activated receptor delta (PPARd) signaling pathway - cell viability counter screen (AID 743213; active = well fitted curve in the direction sought with a large enough effect in the repeat runs; an effect the other way counts as inactive or inconclusive; also: nearly all actives have a fitted effect of over 50% in size)
Outline: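 PPARd-bla HEK293H cells (3000/well) got compound plus 300 nM L165041 agonist for 17 h at 37 C. Viability in the same wells came from CellTiter-Glo luminescence after 30 min at room temperature.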

[3] = target: Peroxisome proliferator-activated receptor delta (Homo sapiens) (UniProt Q03181); test: qHTS assay to identify small molecule antagonists of the peroxisome proliferator-activated receptor delta (PPARd) signaling pathway (AID 743215; active = well fitted inhibition curve with a large enough effect in the signal ratio in the repeat runs, not every such curve was filed as active; the % refers to the signal ratio;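 also: cells stimulated with agonist L165041 at 300 nM final during compound exposure; series mostly up to about 62 µM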)
Outline: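 With L165041 present at 300 nM final, compounds were incubated 17 h at 37 C on PPARd UAS-bla HEK293H cells. A FRET-based beta-lactamase substrate was then applied for 2 h at room temperature and fluorescence intensity recorded.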

[4] = target: Bile acid receptor (Homo sapiens) (UniProt Q96RI1); test: qHTS assay to identify small molecule antagonists of the farnesoid-X-receptor (FXR) signaling pathway (AID 743217; active = well fitted inhibition curve with a large enough effect in the signal ratio in the repeat runs, not every such curve was filed as active; the % refers to the signal ratio)
Chain of Bile acid receptor (Homo sapiens) (Q96RI1 whole entry, looked up): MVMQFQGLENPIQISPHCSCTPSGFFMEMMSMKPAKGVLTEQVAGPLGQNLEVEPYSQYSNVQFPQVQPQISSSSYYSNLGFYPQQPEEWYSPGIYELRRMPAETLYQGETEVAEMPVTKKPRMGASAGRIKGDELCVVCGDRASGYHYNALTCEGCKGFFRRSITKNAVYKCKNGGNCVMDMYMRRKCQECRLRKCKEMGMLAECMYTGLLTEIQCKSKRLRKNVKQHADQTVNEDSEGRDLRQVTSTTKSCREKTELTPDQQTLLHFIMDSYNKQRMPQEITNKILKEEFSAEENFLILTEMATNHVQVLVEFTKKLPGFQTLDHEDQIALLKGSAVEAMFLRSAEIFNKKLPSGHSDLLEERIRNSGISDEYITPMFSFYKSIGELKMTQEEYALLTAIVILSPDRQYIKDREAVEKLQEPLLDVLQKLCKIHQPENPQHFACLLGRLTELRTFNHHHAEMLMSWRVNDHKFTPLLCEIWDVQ
Outline: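 In this cell-based antagonist screen, inhibition of CDCA-driven (50 uM final) UAS-beta-lactamase expression in HEK 293T cells was measured by FRET fluorescence following 16 h compound exposure at 37 °C.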

[5] = qHTS assay to identify small molecule agonists of the farnesoid-X-receptor (FXR) signaling pathway - cell viability counter screen (AID 743218; active = well fitted curve in the direction sought with a large enough effect in the repeat runs; an effect the other way counts as inactive or inconclusive; also: nearly all actives have a fitted effect of over 45% in size)
Outline: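 After 16 h at 37 C with test compounds, FXR-bla HEK 293T cells were given LiveBLAzer B/G substrate for 2 h at RT and then CellTiter-Glo; luminescence was taken after 30 min.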

[6] = target: Bile acid receptor (Homo sapiens) (UniProt Q96RI1); test: qHTS assay to identify small molecule agonists of the farnesoid-X-receptor (FXR) signaling pathway (AID 743220; active = well fitted activation curve with a large enough effect in the signal ratio in the repeat runs, not every such curve was filed as active; the % refers to the signal ratio)
Outline: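 Beta-lactamase reporter under UAS control in GeneBLAzer FXR HEK 293T cells (5000/well) measured with LiveBLAzer FRET substrate after 2 h at room temperature. Compound exposure lasted 16 h at 37C.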

[7] = qHTS assay to identify small molecule antagonists of the farnesoid-X-receptor (FXR) signaling pathway - cell viability counter screen (AID 743221; active = well fitted cell-killing curve with a large enough effect in the repeat runs, not every such curve was filed as active; also: nearly all actives have a fitted effect of over 50% in size)
Outline: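 Cytotoxicity is taken from ATP luminescence (CellTiter-Glo, 30 min, room temperature) in FXR-bla HEK 293T cells previously incubated 16 h at 37 C with compound and chenodeoxycholic acid at 50 uM final.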

[8] = target: Vitamin D3 receptor (Homo sapiens) (UniProt P11473); test: qHTS assay to identify small molecule agonists of the vitamin D receptor (VDR) signaling pathway (AID 743222)
Chain of Vitamin D3 receptor (Homo sapiens) (P11473 whole entry, looked up): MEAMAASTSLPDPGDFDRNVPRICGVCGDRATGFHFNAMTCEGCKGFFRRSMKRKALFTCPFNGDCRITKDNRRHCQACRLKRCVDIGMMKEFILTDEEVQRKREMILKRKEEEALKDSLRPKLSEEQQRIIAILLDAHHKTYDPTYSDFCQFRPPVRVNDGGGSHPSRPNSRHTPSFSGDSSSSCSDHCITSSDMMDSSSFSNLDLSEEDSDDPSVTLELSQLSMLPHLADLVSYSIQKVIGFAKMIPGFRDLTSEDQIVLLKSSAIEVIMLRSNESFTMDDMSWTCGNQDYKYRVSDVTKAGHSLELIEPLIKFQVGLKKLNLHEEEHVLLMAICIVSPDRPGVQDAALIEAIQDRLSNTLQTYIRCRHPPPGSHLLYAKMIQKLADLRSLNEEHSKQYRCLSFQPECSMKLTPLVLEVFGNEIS
Outline: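 VDR-bla cells were seeded, left 4 h, treated with compounds in DMSO for 16 h, incubated 2 h at RT with B/G FRET substrate, and read for fluorescence.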

[9] = target: Vitamin D3 receptor (Homo sapiens) (UniProt P11473); test: qHTS assay to identify small molecule antagonists of the vitamin D receptor (VDR) signaling pathway (AID 743223; active = well fitted inhibition curve with a large enough effect in the signal ratio in the repeat runs, not every such curve was filed as active; the % refers to the signal ratio)
Outline: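 Quantitative HTS in VDR-bla reporter cells stimulated with 1alpha,25-dihydroxyvitamin D3, 3 nM final. Compound exposure 16 h, 37C, 5% CO2. Read-out: beta-lactamase FRET substrate fluorescence, 2 h RT.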

[10] = qHTS assay to identify small molecule agonists of the vitamin D receptor (VDR) signaling pathway - cell viability counter screen (AID 743224; active = well fitted curve in the direction sought with a large enough effect in the repeat runs; an effect the other way counts as inactive or inconclusive; also: series mostly up to about 63 µM; nearly all actives have a fitted effect of over 50% in size)
Outline: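 Here cell health was gauged by luminescent ATP detection (CellTiter-Glo, 30 min RT) in VDR-bla cells that had been incubated with test compounds for 16 h at 37C and 5% CO2.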

[11] = qHTS assay to identify small molecule antagonists of the vitamin D receptor (VDR) signaling pathway - cell viability counter screen (AID 743225; active = well fitted curve in the direction sought with a large enough effect in the repeat runs; an effect the other way counts as inactive or inconclusive; also: nearly all actives have a fitted effect of over 50% in size)
Outline: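 Same-well multiplex: following 16 h treatment of HEK 293T cells carrying a UAS-driven beta-lactamase reporter with compound and agonist (3 nM final), and a 2 h FRET substrate step, CellTiter-Glo was added and luminescence read after 30 min.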

[12] = qHTS assay to identify small molecule agonists of the NFkB signaling pathway (AID 1159509; active = well fitted curve in the direction sought with a large enough effect in the signal ratio in the repeat runs, not every such curve was filed as active; the % refers to the signal ratio; also: series mostly up to about 61 µM)
Outline: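 After overnight attachment, reporter cells received test compounds, DMSO or positive controls and were incubated 5 hr at 37 C. FRET substrate was then added for 1.5 hr at room temperature before dual-emission fluorescence reading.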

[13] = qHTS assay to identify small molecule agonists of the NFkB signaling pathway - cell viability counter screen (AID 1159515); also: series mostly up to about 61 µM; nearly all actives have a fitted effect of over 55% in size
Outline: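 5 hr compound treatment of NFkB-bla ME-180 cells (2,000/well, seeded overnight beforehand), followed by reporter substrate for 1.5 hr. CellTiter-Glo added afterward; luminescence after 30 min RT.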

[14] = qHTS assay to identify small molecule agonists of the endoplasmic reticulum stress response signaling pathway (AID 1159516; active = well fitted activation curve with a large enough effect in the signal ratio in the repeat runs, not every such curve was filed as active; the % refers to the signal ratio)
Outline: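 Reporter HeLa cells (ESRE-beta-lactamase) underwent 5 hr compound incubation at 37 C and 5% CO2 in quantitative HTS format. Detection followed 2 hr of FRET substrate loading at room temperature.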

[15] = qHTS assay to identify small molecule agonists of the endoplasmic reticulum stress response signaling pathway - cell viability counter screen (AID 1159517)
Outline: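 Counter-screen wells were identical to the reporter wells. Cells were plated at 1,500 per well and dosed for 5 hr, then read for luminescence 30 min after CellTiter-Glo addition.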

[16] = qHTS assay to identify small molecule antagonists of the retinoid-related orphan receptor gamma (ROR-gamma) signaling pathway - cell viability counter screen (AID 1159520; active = well fitted curve in the direction sought with a large enough effect in the repeat runs; an effect the other way counts as inactive or inconclusive; also: nearly all actives have a fitted effect of over 50% in size)
Outline: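 Tet-on ROR gamma CHO cells were given compounds for 2 hr, then doxycycline hyclate at 1 uM final, and incubated 16 hr at 37 C. Viability was measured as ATP content by CellTiter-Glo luminescence.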

[17] = target: Nuclear receptor ROR-gamma (Homo sapiens) (UniProt P51449); test: qHTS assay to identify small molecule antagonists of the retinoid-related orphan receptor gamma (ROR-gamma) signaling pathway (AID 1159521; active = well fitted curve in the direction sought with a large enough effect in the repeat runs; an effect the other way counts as inactive or inconclusive)
Outline: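 Inducible-expression reporter assay: doxycycline (1 uM final) switched on RORγ in CHO cells bearing a ROR response element-luciferase construct, with test compounds present from 2 h beforehand. Decreased luminescence after 16 h defined antagonist activity.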

[18] = qHTS assay to identify small molecule agonists of the AP-1 signaling pathway - cell viability counter screen (AID 1159525); also: nearly all actives have a fitted effect of over 55% in size
Outline: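 AP-1-bla ME-180 cells in Opti-MEM with 0.5% dialyzed FBS, compound exposure 5 h at 37 C in 15-point titration. Viability read in the same wells as ATP content by CellTiter-Glo luminescence, normalised to tetra-n-octylammonium bromide and DMSO controls.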

[19] = qHTS assay to identify small molecule agonists of the AP-1 signaling pathway (AID 1159526)
[20] = target: Retinoic acid receptor RXR-alpha (Homo sapiens) (UniProt P19793); test: qHTS assay to identify small molecule agonists of the RXR signaling pathway (AID 1159527); also: nearly all actives have a fitted effect of over 35% in size
Chain of Retinoic acid receptor RXR-alpha (Homo sapiens) (P19793 whole entry, looked up): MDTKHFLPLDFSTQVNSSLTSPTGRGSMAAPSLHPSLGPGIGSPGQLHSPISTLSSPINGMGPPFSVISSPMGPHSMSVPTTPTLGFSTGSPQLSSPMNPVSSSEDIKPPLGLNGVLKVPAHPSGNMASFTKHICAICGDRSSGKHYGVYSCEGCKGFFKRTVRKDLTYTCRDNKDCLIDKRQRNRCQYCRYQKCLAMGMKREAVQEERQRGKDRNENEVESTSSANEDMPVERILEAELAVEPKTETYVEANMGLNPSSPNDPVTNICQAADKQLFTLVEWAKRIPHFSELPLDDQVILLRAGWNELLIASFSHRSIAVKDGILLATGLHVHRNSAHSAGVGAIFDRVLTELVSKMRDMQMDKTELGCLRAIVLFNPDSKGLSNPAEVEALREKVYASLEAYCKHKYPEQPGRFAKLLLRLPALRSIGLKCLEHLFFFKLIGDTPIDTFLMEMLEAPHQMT
Outline: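 Compounds in DMSO were added to RXR-alpha-UAS-bla HEK 293T cells kept in 2% charcoal-stripped serum, and incubated 16 hr at 37 C with 5% CO2. Reporter signal came from a 2 hr B/G FRET substrate step.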

Measured: Potency

Chain of Peroxisome proliferator-activated receptor delta (Homo sapiens) (Q03181 whole entry, looked up): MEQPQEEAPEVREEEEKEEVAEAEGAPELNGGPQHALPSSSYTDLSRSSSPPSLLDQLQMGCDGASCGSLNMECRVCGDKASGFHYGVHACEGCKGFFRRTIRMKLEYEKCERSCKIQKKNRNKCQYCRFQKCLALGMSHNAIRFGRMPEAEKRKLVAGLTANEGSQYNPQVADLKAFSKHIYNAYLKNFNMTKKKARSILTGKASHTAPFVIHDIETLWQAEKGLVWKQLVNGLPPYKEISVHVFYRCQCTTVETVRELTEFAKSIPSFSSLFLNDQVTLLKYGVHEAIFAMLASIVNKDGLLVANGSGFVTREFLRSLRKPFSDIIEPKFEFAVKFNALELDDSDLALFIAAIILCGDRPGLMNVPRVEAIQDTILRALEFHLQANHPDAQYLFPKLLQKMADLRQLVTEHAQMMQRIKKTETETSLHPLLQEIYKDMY

CCN(CC)C1CCCCC1
inactive: all assays above

N[C@@H](Cc1ccc(Oc2cc(I)c(O)c(I)c2)c(I)c1)C(=O)O
not listed: [8] | [9] | [11]
inactive: all other assays above

CCCCCCCC(=O)Cl
not listed: [8] | [9]
inactive: all other assays above

NCCOS(=O)(=O)O
inactive: all assays above

CCOC(=O)CCl
not listed: [11]
inactive: all other assays above

CN(C)CCc1c[nH]c2cccc(OP(=O)(O)O)c12
not listed: [8] | [9]
inactive: all other assays above

CCN[C@H](C)Cc1cccc(C(F)(F)F)c1
not listed: [6] | [8] | [9]
inactive: all other assays above

CC(C)N(Cc1ccccc1)C(=O)C(C)(C)C
not listed: [4] | [11]
inactive: all other assays above

O=S1(=O)OCCO1
not listed: [4] | [11]
inactive: all other assays above

BrCC1CO1 (centres undefined)
not listed: [5]
inactive: all other assays above

CC(C)(C)C(=O)Cl
not listed: [8] | [9]
inactive: all other assays above

C1CN2CCC1CC2
not listed: [8] | [9]
inactive: all other assays above

CCOC(=O)NC(C)(C)Cc1ccc(Cl)cc1
inactive: all assays above

CN(C)CCN(C)C
not listed: [11]
inactive: all other assays above

CCCCS(=O)(=O)Cl
inactive: all assays above

CCOC(=O)c1ncn2c1CN(C)C(=O)c1c(I)cccc1-2
not listed: [9]
inactive: all other assays above

CC(C)(O)C(Cl)(Cl)Cl
not listed: [10] | [11]
inactive: all other assays above

O=C(O)c1c(Cl)ccc2cc(Cl)cnc12
not listed: [11]
inactive: all other assays above

COc1cc(CCN)cc(OC)c1OC
not listed: [8]
inactive: all other assays above

CC[C@H](O)C(C[C@H](C)N(C)C)(c1ccccc1)c1ccccc1
not listed: [7]
inactive: all other assays above

Cc1cc(OC(=O)N(C)C)nn1C(=O)N(C)C
not listed: [8] | [9]
inactive: all other assays above

C#CC(C)(C)O
inactive: all assays above

CC(O)CCl (centres undefined)
not listed: [5] | [9]
inactive: all other assays above

CC1N=C(N)OC1c1ccccc1 (centres undefined)
not listed: [4]
inactive: all other assays above

COC(=O)[C@@H](N)CCCN/C(N)=N/[N+](=O)[O-]
not listed: [5] | [8] | [9]
inactive: all other assays above

CCC(=O)OC1(c2ccccc2)CCN(C)CC1
inactive: all assays above

O=C1CCCCC1Cl (centres undefined)
not listed: [11]
inactive: all other assays above

O=C(Cl)c1ccccc1
not listed: [5]
inactive: all other assays above

OP(O)c1ccccc1
not listed: [8] | [11]
inactive: all other assays above

CCN[C@@H](C)Cc1cccc(C(F)(F)F)c1
not listed: [8] | [9]
inactive: all other assays above
